# Test results: the supplement of paper PMC6555819
# Tested on: FXR:RXRa (NR concentration 270 nM, RXRa partner concentration 90 nM)
# Test: PBM binding z-score (relative to random genomic background probes); higher = stronger binding; sequences stand for … in GC…GCGATTGACAGCGTAGAATGAAGG
# How it was run: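 Ligand-free nuclear receptor dimers were bound for 1 h to custom Agilent 4×180K protein-binding microarrays. Detection used antibodies against each partner (one per run). Binding z-scores rest on regression-normalized fluorescence, with random background probes as the reference.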
row,Sequence,PBM binding z-score
1,CCACGGAGGACAGAAGGTCAGAGCTGTCCGCTTT,1.39
2,ATCTCGAGGTAAAGTTCAGTGAAAGATCGATAGA,1.3
3,CCAGACAGGTGTAAGGTAACTCAGTCTGGTACGC,-0.0338
4,CGAACTAGGTCATCCAGGACAGTGTATACATTGA,4.45
5,CGAACTAGGTCATCCAGGGCAGTGAATACATTGA,4.8
6,GCTTTCGGGTCAAAGGTTATAGCATGAATAGAAT,7.21
7,GCGACTGGGGTAAAGCAGGTTACCATAAGGTTGG,0.315
8,AGAATGAGGTTATGAAGATCAGGGAATTGCGGTC,1.75
9,GGAACGAGGGAAAAGTTGATAGCATCTGTCGACG,-0.286
10,ATATGTAGGTTAGCTGGGTTCATTCAGACTAGGC,1.75
11,AGAATGAGGTTATAAGTAGATCAGGGAAGAAAGT,1.94
12,TCTAGCAGGCCAAAGGGTCACTCAAGAGGTACGG,2.46
13,GCGACTGGGGCAAAGCAAGTTACCATAAGGTTGG,-0.106
14,GTACCAAGGTGAATAGGACGTTGATGAGTAGGCG,0.0663
15,TCAAGTAGGTTACCAATGGGGCATTCAGCTTTCT,0.176
16,TCATATAGGTACTACAGGTGAAAGTCGGCATCTA,0.842
17,TCATATAAGTAAACAGGTGAAAGTCCGTAAGTTA,1.27
18,TCATGTAGGTAAATGCTAGGTGAAAGTCCGATCT,0.737
19,CCTTACGGGTCACGAGGTTATAGGACGACGAGCG,6.8
20,ATATCAAGGTGATCGTGAGGTCGTTGATACTAAC,1.97

row,Sequence,PBM binding z-score
1,TAGCCTAGGTCATGCGGGCCACTATAGTGTCGGC,4.19
2,GTACCAAGGTGAAGAGGTCGTTGATGAGTAGGCG,1.67
3,CCTAGTTGGTCAAAGTCACACACGCTATAGGTAC,0.342
4,TCTTGTAGATCAAGCACGTTAAGAAAGCCTGAGT,0.465
5,TTACCAAGGTGAGAGGTCGTTGATGCACGCCTTG,1.86
6,TCTTGTAGATCAAAGGCTAAGAAAGCCGAAGCCT,0.284
7,TAGCCTAGGTCAGAACGGGCCAGTATACGCTATA,1.13
8,ATCGAAAGGTCGAAGGCGAGTATACCCACCCGAA,4.01
9,CCTAGCAAGCCAATCTGGGTCACTCAAGGCTTGA,0.309
10,CCGAGTTGGTCAGGAGGTCACACACCGGATATGA,3.49
11,AGAGACAGGTGAGTGAAGGTAACTCAGCTGGACG,0.542
12,GCTCGGCGGACAAGGTCAGAGCTTTGTCCGTAGA,1.19
13,ACTAGCAGGCCAAGTTTGGGCCACTCAAACAAAG,-0.478
14,ACTAGCAGGCCAAGTTTGGGTCACTCAGACAAAG,-0.039
15,CCTTACGGGTCACTCCAGGGTATAGCATCGGAGT,4.69
16,GGAACGAGGGCAATTTGATAGCAGAGTTTGATGG,0.502
17,CGTCCAAGGTCATAGGAGGTCAGTTAAGACAGAT,7.74
18,CGTCCAAGGTGAGCAGGTCAGTGAAAGCGACGTG,0.495
19,GCTAGTTGGTCAGTAAAAGGTCACACATCGGTCG,3.3
